Results on 14 compounds are retold here after PubChem BioAssay (NCATS).

Where “and” joins values, the source holds several entries; their conditions need not be identical. Equal entries are not always repeated. Records with an inconclusive call do not appear. Calls of active or inactive are those of the source. The call rests on the fitted dose curve.

Vitamin D3 receptor (Homo sapiens), sequence (P11473 whole entry, looked up): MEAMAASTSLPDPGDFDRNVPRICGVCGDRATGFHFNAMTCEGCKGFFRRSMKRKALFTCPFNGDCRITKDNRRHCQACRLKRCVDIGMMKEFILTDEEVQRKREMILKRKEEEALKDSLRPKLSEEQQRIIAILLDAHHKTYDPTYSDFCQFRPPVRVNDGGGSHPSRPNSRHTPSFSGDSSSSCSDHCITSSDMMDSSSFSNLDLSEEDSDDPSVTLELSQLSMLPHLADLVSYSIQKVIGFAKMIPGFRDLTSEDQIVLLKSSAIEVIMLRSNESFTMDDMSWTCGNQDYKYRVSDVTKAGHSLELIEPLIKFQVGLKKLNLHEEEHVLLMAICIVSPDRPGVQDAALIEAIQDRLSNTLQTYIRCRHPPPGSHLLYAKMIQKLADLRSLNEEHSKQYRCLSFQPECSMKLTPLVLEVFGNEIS

For the first experiment, the target named is Vitamin D3 receptor (Homo sapiens) (UniProt P11473). Briefly: qHTS assay for small molecule agonists of vitamin D receptor signaling (AID 588543).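 Further: 0% = DMSO basal and 100% = reference agonist control.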 The settings on record: HEK293T VDR-UAS-bla, beta-lactamase ratio, 16 h; series mostly up to 76.8 µM. In a few lines:
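GeneBLAzer VDR-UAS-bla HEK293T cells in 2% charcoal-stripped FBS medium were dosed with compound titrations for 16 h at 37 °C; CCF4 β-lactamase readout (405 nm ex, 460/530 nm em). EC50 and efficacy from Hill fits, normalized to 50 nM calcitriol (100%) and DMSO (0%).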
Background: qHTS replaces the single test concentration by a dilution series.
Turning to `CC(C)OC(=O)Nc1cccc(Cl)c1`, the outcome was inactive.
Regarding `CNC(=O)Oc1cccc2c1OC(C)(C)O2`, the outcome was inactive.
Regarding `CCCCSP(=O)(SCCCC)SCCCC`, the outcome was inactive.
Take `CCS(=O)CCSP(=O)(OC)OC` (configuration not stated): the result was inactive.
For `CC(C)(C)C(=O)C(Oc1ccc(Cl)cc1)n1cncn1` (configuration not stated), the outcome was inactive.
In the case of `O=C(O)COc1cc(Cl)c(Cl)cc1Cl`, the outcome was inactive.
In the case of `CNC(=O)CSP(=S)(OC)OC`, the outcome was inactive.
For `COc1nc(NC(C)C)nc(NC(C)C)n1`, the outcome was inactive.
On to `CCc1cccc(C)c1N(C(=O)CCl)C(C)COC` (configuration not stated), for which the outcome was inactive.
`CNC(=O)Oc1ccccc1OC(C)C`: the result was inactive.

Test system in a further experiment: not listed separately
Briefly: qHTS assay for small molecule agonists of retinoid X receptor alpha signaling (AID 588544). The conditions noted are these: HEK293T RXRa-UAS-bla, beta-lactamase reporter, 18 h; 530 nm emission.
In the case of `CC(C)OC(=O)Nc1cccc(Cl)c1`, the max response was -7.86%.
For `CNC(=O)Oc1cccc2c1OC(C)(C)O2`, the max response was -5.16%.
Consider `CCS(=O)CCSP(=O)(OC)OC` (configuration not stated), for which the max response was -13.5%.
Take `COP(N)(=O)SC` (configuration not stated): the max response was -14.8% and -10.1%.
Regarding `CC(C)(C)C(=O)C(Oc1ccc(Cl)cc1)n1cncn1` (configuration not stated), the max response was 16% and -16.7%.
The same measure, in the same setting: under `CC(C)N1C(=O)c2ccccc2NS1(=O)=O` stands -6.21%.
For the compound `O=C(O)COc1cc(Cl)c(Cl)cc1Cl`, the max response stood at 28.5%.
For `CCC(=O)Nc1ccc(Cl)c(Cl)c1`, the max response was found to be 4.16%.
Turning to `CNC(=O)CSP(=S)(OC)OC`, the max response is 1.61%.
For `N#Cc1c(Cl)cccc1Cl`, the max response was -4.43%.
Same read-out and setting: as for `COc1nc(NC(C)C)nc(NC(C)C)n1`, the figure is 21.4%; as for `CNC(=O)Oc1ccccc1OC(C)C`, -0.248%.
